Shown are actives, neighbours in structure and some others; about 2.1% of the full set was active somewhere.
PfHsp40 yeast: rescue of PfHsp40-mediated yeast toxicity | growth rescue, % at 12.5 µM | S. cerevisiae expressing PfHsp40, growth rescue, ATP luminescence | 340,000 compounds, 0.68% hits; in the data active = growth rescue above about 28%, passing the limit was not always enough; inconclusive = no clear call, values can overlap the other calls;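 note: yeast W303a lacking pdr1 and pdr3 grown in galactose medium; growth measured after three days at 30 °C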
PrPC TRFRET: reduces human prion protein on the cell surface. P04156. cell surface PrPC, TR-FRET read-out. inhibition, % at 13.8 µM. 370,000 compounds, 0.43% hits. AID 720596; in the data active = inhibition above about 24%; note: 0% = median of the test wells and 100% = reference compound wells
PrP UTR inh: inhibition of PrP 5' UTR reporter expression | cell-based PrP 5' UTR mRNA reporter, plate reader | inhibition, % (concentration not given with the values) | 340,000 compounds, 0.35% hits; in the data active = inhibition above about 52%; note: 0 = median of the neutral control wells
Sa ugtP lethal: growth inhibition of S. aureus ugtP deletion strain. S. aureus RN4220 ugtP deletion, OD600 growth, 16 h. growth inhibition, % (no concentration beside the values). 330,000 compounds, 0.54% hits. AID 1259309; in the data active = growth inhibition above about 68%;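 note: plate controls were untreated wells for no effect and antibiotic for full effect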
Sa RN4220 lethal: S. aureus RN4220 growth inhibition | inhibition, % (test concentration not listed) | 330,000 compounds, 0.33% hits | OD600, 16 h; in the data active = inhibition above about 85%;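 note: plate controls were untreated cells for no effect and reference antibiotic for full effect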
CCHF vOTU inh: blocks the CCHF virus ovarian tumor domain protease. AID 651958. 370,000 compounds, 0.55% hits. inhibition, % at 11.5 µM. CCHFV vOTU protease, Pep-AMC fluorescence; in the data active = inhibition above about 30%; note: 0% = vehicle wells with enzyme and 100% = no enzyme wells
* = called active by the depositor; u = inconclusive; x = not tested or not shown.

SMILES	PfHsp40 yeast	PrPC TRFRET	PrP UTR inh	Sa ugtP lethal	Sa RN4220 lethal	CCHF vOTU inh
CCCCNC(=O)C1CC=CC2CCN(Cc3ccc(Cl)c(Cl)c3)C(=O)C21 (stereo unspecified)	x	x	x	-4.1	-0.6	x
Clc1ccc(CSc2nnc(-c3ccc4c(c3)OCO4)o2)cc1	2.0	4.5	-14.4	7.0	1.4	16.0
COc1ccc(NC(=O)NNC(=O)COc2ccc3ccccc3c2)cc1OC	-4.1	-6.7	13.4	-5.0	-0.2	15.4
CCCCCCC(Cl)(Cn1ccnc1)c1ccccc1 (stereo unspecified)	255.1*	12.5	-11.5	12.7	5.2	3.9
CC1CCCN(C(=O)CSc2nc3ncccc3[nH]2)C1 (stereo unspecified)	1.3	0.0	-4.1	4.3	2.5	10.1
O=C(N/N=C/c1cc2c3c(c1O)CCCN3CCC2)c1ccccc1O	175.6*	-6.0	33.4	x	x	15.3
O=C(c1ccccc1)N1C(=O)C(c2ccccc2)Oc2ccccc21 (stereo unspecified)	234.0*	6.4	-10.0	1.1	1.5	4.8
CCc1ccc(-c2csc3[n+]2CCN3C(C)=O)cc1	93.1*	1.4	-20.8	-0.5	3.1	0.2
COc1ccc(C2CC(=O)C=C(c3cc(Cl)ccc3C)C2)cc1 (stereo unspecified)	x	x	x	14.6	-2.2	x
CCCC=C(CCC)C(NP(=O)(c1ccccc1)c1ccccc1)c1ccccc1 (stereo unspecified)	x	x	x	-2.2	-2.7	x
CN1CCN(c2ccc([N+](=O)[O-])cc2C(=O)c2ccc(Br)cc2)CC1	-0.9	-14.9	-31.6	2.1	4.0	0.8
Clc1ccc2[nH]c(-c3ccccc3)cc2c1	65.4*	13.9	-107.9	64.3	-8.7	6.5
CCOC(=O)c1ccc(-c2ccc(CO)o2)cc1	1.3	-7.1	-116.4	-7.0	4.3	-155.1
Cc1ccc(NC(=O)Nn2cnnc2)cc1	0.0	4.9	-15.2	1.4	1.4	-4.3
CC(=O)O[C@H]1[C@@H](O)[C@H](O)[C@H](Oc2c(O)c(C)c3c4c2[C@@H](C)CC[C@@H]4[C@@H](C)C[C@H]3C=C(C)C)O[C@H]1C	124.6*	-2.6	-20.7	x	x	7.7
CCOC(=O)CCc1c(C)c2ccc(OCC(=O)N3CCOCC3)c(C)c2oc1=O	1.2	-4.9	6.6	-5.6	0.9	-37.5
N#CC1=C(N)Oc2c(ccc3cccnc23)C1c1ccccc1 (stereo unspecified)	0.4	7.9	19.3	0.3	8.1	-10.2
CCCC(C#Cc1ccsc1)=C1c2ccccc2C(=O)N1c1ccccc1	x	x	x	17.0	-3.6	x
CN(C)S(=O)(=O)c1ccc(N2CCCC2)c(C(=O)Nc2nc3ccc(F)cc3s2)c1	0.4	11.1	-24.3	-10.1	-6.2	-20.5
O=C1C2=C(NC(=S)NC2c2ccc(Cl)cc2)NC(c2ccc(Cl)cc2)N1c1ccc(Cl)cc1 (stereo unspecified)	-0.6	2.4	-4.0	93.1*	100.1*	19.0
Cc1cc(C)nc(NS(=O)(=O)c2ccc(NC(=S)NC(=O)C(C)(C)C)cc2)n1	0.0	-2.0	-28.5	26.5	-1.2	-1.5
COC(CC=CC(O)COCc1ccccc1)OC (stereo unspecified)	x	x	x	-1.8	5.9	x
CCCCCc1cc(OC)cc2c1C(=O)OC(C)(C)O2	72.4*	-4.3	3.3	5.5	2.7	-1.1
CCOc1ccc2nc3cc(NCc4ccc(OC)cc4)ccc3c(N)c2c1	-0.6	x	8.0	100.0*	100.6*	x
N#Cc1c(=O)c2nc(NCCCO)ncc2n2c(=O)c3ccccc3[nH]c12	82.7*	-15.4	-22.4	0.2	-1.2	3.6
SMILES	PfHsp40 yeast	PrPC TRFRET	PrP UTR inh	Sa ugtP lethal	Sa RN4220 lethal	CCHF vOTU inh
O=C(COC(=O)c1ccc([N+](=O)[O-])o1)NCCCc1ccccc1	45.3*	-29.4	-3.2	7.8	9.3	23.5
O=C(c1ccc([N+](=O)[O-])o1)N1CCc2ccccc2C1	53.2*	-23.8	-8.5	1.7	9.4	-3.5
CC(=O)Oc1ccc2ccccc2c1C(NC(=O)Cc1ccccc1)c1ccc(Cl)cc1 (stereo unspecified)	40.4*	19.5	-16.7	-8.2	-9.1	19.4
COCCN=c1scc(-c2cc(OC)c(OC)c(OC)c2)n1N=Cc1c(C)[nH]c2ccccc12	x	x	x	-24.7	-1.5	x
Cc1ccc(S(=O)(=O)N2C(c3cccc(Cl)c3)CC=C(C(=O)O)C2c2ccccc2)cc1 (stereo unspecified)	x	x	x	35.9	21.7	x
O=c1c2ccccc2nc(-c2ccc(-c3ccccc3)cc2)n1-c1ccncc1	340.6*	4.0	-22.0	2.1	4.5	-4.8
Cc1nnc(SCC2=C(C(=O)O)N3C(=O)C(NC(=O)c4cccc(F)c4F)C3SC2)s1 (stereo unspecified)	0.4	-3.0	-8.9	100.5*	99.5*	5.8
CCN(CC)S(=O)(=O)c1ccc(N=Nc2c(C)[nH]n(C(N)=S)c2=O)cc1	2.1	-19.1	-46.8	-4.6	3.3	31.4*
COc1cccc(NC(=O)C2CCCN2S(=O)(=O)c2cccc3cccnc23)c1 (stereo unspecified)	x	x	x	1.1	6.5	x
O=C(O)/C=C/C(=O)c1ccc2c(c1)CCc1ccccc1-2	429.6*	3.6	-19.2	x	x	1.8
NS(=O)(=O)c1ccc(NC(=O)CSc2ncnc3ccccc23)cc1	-1.4	22.5	-12.5	1.6	6.8	-10.8
CC(C)CSc1n[nH]c(=S)s1	213.0*	3.1	9.9	-5.6	5.2	-1.3
NC(C(=O)NC1C(=O)N2C(C(=O)O)=C(Cl)CSC12)c1ccccc1 (stereo unspecified)	x	x	x	100.2*	100.5*	x
NS(=O)(=O)c1ccc(NC(=S)NC(=O)C2CCCCC2)cc1	-1.1	8.2	-19.9	88.9*	4.9	23.9
CC(=O)Nc1ccc(NC(=O)COC(=O)c2ccc([N+](=O)[O-])o2)cc1	-0.5	-28.7	-6.6	x	x	21.3
Cc1ccc2[nH]c(=O)c(C3C(C#N)=C(N)Oc4c3ccc3cccnc43)cc2c1 (stereo unspecified)	84.4*	-3.8	-15.1	-13.6	7.9	2.7
COc1cccc(Nc2c([N+](=O)[O-])cncc2[N+](=O)[O-])c1	1.7	-22.5	-16.0	-1.1	28.7	15.0
COc1ccc(C(=O)O)cc1S(=O)(=O)Nc1cc(C(F)(F)F)ccc1N1CCCCC1	x	7.3	x	x	x	25.7
COc1ccc(CCNC(=O)COC(=O)c2ccc([N+](=O)[O-])o2)cc1	122.6*	-13.9	-21.3	7.1	4.6	22.4
CCOc1ccc(CNC(=S)N/N=C\c2ccc([N+](=O)[O-])cc2)cc1	-0.5	-4.3	29.2	x	x	10.0
CCn1c2ccccc2c2cc(Nc3cc(C)nc4ncnn34)ccc21	8.1	21.4	67.7*	-0.7	0.3	6.8
COc1ccc(NC(=O)C=Cc2cc(Br)ccc2OC)cc1	x	x	x	11.5	34.1	x
NC(=NOS(=O)(=O)c1cccc([N+](=O)[O-])c1)c1ccncc1	x	x	x	5.8	7.6	x
Cc1cc(C)c(C(=O)CC(=O)c2cccnc2)c(C)c1	285.8*	5.9	6.8	6.0	11.1	9.8
